Assay [1] has as its target T1, Dual specificity tyrosine-phosphorylation-regulated kinase 2 (Homo sapiens) (UniProt Q92630).
T1 sequence (whole entry): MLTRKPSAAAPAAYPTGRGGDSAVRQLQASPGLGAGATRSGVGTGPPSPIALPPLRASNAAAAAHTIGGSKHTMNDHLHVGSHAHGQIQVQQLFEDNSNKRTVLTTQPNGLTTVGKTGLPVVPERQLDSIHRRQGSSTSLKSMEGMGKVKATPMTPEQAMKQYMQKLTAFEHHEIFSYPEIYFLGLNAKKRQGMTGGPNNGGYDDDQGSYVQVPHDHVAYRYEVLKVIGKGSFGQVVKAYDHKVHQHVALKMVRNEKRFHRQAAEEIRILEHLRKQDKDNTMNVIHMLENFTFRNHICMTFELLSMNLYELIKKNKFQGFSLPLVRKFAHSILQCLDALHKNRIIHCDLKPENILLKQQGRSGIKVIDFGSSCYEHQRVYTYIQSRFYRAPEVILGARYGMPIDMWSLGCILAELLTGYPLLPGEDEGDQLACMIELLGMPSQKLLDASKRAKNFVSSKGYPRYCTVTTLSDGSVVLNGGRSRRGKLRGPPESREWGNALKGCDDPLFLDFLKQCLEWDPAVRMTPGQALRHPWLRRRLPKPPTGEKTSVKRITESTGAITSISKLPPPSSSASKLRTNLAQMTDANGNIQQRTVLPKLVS
The note with it: at 1 µM.

In assay [2] the target is T1, Dual specificity tyrosine-phosphorylation-regulated kinase 2 (Homo sapiens). The following applies: at 10 µM.
Assay [3] addresses T2, Ephrin type-A receptor 1 (Homo sapiens) (UniProt P21709).
T2 sequence (whole entry): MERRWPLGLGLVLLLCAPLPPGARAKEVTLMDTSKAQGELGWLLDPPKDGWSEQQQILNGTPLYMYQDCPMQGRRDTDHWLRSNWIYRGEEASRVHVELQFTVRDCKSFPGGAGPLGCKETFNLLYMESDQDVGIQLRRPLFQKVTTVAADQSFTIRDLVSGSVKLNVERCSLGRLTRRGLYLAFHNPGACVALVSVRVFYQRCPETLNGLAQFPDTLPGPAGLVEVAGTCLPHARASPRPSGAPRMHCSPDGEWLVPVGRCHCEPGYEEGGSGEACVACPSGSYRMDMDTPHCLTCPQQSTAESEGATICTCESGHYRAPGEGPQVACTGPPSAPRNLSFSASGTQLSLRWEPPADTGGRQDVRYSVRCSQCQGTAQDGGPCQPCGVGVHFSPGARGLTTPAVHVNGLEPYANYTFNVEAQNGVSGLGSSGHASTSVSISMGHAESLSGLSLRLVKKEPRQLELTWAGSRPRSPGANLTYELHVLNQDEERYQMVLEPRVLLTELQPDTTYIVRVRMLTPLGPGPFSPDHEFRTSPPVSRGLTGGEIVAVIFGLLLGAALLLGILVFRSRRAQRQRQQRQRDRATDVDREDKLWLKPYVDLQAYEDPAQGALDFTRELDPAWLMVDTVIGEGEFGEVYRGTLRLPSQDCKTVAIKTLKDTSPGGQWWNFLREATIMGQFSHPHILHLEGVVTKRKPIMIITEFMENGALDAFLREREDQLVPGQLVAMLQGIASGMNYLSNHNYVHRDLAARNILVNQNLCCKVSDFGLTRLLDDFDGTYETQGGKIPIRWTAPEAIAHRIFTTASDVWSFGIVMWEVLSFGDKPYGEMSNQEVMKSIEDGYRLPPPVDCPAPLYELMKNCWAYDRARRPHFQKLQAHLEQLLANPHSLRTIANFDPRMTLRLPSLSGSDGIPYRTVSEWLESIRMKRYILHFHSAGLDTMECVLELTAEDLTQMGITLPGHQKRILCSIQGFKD
The following applies: at 1 µM.

In assay [4] the target is T2, Ephrin type-A receptor 1 (Homo sapiens). The note with it: at 10 µM.
The target of assay [5] is Ephrin type-A receptor 2 (Homo sapiens) (UniProt P29317). The note with it: at 1 µM.
The target is the same in assay [6]. The following applies: at 10 µM.
In assay [7] the target is T3, Ephrin type-A receptor 3 (Homo sapiens) (UniProt P29320).
T3 sequence (whole entry): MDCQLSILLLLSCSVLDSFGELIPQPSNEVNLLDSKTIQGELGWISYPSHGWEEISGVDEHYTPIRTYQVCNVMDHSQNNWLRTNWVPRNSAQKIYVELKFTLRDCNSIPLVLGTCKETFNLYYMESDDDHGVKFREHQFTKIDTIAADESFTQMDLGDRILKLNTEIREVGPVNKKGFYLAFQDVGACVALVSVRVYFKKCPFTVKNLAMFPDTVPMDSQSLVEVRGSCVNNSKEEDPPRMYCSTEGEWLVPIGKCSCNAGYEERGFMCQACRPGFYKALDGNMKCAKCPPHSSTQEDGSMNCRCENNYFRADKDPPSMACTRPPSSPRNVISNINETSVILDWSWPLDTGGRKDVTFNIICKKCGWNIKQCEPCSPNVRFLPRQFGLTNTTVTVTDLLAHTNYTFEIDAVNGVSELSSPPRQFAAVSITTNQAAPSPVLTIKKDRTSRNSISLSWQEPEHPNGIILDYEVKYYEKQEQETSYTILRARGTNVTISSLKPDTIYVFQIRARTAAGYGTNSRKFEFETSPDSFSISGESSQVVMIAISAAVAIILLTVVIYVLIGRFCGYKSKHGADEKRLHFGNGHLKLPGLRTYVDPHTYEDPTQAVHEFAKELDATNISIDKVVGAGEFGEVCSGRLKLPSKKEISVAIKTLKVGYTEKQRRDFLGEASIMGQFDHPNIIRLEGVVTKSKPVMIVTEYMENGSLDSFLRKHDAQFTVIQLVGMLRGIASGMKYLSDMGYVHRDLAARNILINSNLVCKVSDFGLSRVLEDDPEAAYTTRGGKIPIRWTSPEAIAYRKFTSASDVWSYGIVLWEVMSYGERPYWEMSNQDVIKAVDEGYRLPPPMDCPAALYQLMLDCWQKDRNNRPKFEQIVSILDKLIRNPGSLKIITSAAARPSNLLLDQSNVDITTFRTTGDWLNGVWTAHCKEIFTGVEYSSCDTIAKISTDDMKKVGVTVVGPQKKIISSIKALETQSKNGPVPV
The following applies: at 1 µM.

Assay [8] has as its target T3, Ephrin type-A receptor 3 (Homo sapiens). The following applies: at 10 µM.
Assay [9] has as its target Ephrin type-A receptor 4 (Homo sapiens) (UniProt P54764). The note with it: at 1 µM.
The target is the same in assay [10]. The following applies: at 10 µM.
Assay [11] addresses Ephrin type-A receptor 5 (Homo sapiens) (UniProt P54756). The following applies: at 1 µM.
Assay [12] shares this target. The following applies: at 10 µM.
The target of assay [13] is Ephrin type-A receptor 7 (Homo sapiens) (UniProt Q15375). The note with it: at 1 µM.
The target is the same in assay [14]. The note with it: at 10 µM.
The target of assay [15] is T4, Ephrin type-A receptor 8 (Homo sapiens) (UniProt P29322).
T4 sequence (whole entry): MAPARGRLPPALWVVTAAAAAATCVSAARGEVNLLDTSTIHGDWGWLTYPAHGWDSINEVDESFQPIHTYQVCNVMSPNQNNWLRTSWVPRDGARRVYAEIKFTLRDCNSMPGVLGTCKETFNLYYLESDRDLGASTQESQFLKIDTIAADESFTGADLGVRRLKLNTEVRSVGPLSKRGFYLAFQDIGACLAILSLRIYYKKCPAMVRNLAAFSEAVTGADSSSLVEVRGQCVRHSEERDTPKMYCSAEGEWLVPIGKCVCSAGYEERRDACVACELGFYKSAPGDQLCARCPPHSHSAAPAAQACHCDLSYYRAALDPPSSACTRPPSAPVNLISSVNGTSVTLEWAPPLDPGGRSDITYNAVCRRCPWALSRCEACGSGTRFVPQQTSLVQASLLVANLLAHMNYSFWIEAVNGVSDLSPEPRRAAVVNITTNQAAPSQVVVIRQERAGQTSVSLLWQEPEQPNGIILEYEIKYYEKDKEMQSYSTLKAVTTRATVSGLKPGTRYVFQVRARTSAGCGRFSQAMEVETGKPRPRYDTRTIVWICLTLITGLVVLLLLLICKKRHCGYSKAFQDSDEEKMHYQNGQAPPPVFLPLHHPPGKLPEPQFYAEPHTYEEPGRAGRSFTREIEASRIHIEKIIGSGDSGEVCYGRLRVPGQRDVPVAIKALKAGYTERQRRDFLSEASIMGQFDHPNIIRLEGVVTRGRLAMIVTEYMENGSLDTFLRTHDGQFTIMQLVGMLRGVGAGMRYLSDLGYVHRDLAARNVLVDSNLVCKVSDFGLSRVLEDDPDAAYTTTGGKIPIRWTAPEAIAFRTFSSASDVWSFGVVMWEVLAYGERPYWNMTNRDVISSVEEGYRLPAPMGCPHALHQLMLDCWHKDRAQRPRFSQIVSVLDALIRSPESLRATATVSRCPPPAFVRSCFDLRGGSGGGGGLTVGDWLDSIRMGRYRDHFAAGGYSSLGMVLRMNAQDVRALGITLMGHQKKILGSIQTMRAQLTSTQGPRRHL
The following applies: at 1 µM.

The target of assay [16] is T4, Ephrin type-A receptor 8 (Homo sapiens). The note with it: at 10 µM.
Assay [17] deals with T5, Ephrin type-B receptor 1 (Homo sapiens) (UniProt P54762).
T5 sequence (whole entry): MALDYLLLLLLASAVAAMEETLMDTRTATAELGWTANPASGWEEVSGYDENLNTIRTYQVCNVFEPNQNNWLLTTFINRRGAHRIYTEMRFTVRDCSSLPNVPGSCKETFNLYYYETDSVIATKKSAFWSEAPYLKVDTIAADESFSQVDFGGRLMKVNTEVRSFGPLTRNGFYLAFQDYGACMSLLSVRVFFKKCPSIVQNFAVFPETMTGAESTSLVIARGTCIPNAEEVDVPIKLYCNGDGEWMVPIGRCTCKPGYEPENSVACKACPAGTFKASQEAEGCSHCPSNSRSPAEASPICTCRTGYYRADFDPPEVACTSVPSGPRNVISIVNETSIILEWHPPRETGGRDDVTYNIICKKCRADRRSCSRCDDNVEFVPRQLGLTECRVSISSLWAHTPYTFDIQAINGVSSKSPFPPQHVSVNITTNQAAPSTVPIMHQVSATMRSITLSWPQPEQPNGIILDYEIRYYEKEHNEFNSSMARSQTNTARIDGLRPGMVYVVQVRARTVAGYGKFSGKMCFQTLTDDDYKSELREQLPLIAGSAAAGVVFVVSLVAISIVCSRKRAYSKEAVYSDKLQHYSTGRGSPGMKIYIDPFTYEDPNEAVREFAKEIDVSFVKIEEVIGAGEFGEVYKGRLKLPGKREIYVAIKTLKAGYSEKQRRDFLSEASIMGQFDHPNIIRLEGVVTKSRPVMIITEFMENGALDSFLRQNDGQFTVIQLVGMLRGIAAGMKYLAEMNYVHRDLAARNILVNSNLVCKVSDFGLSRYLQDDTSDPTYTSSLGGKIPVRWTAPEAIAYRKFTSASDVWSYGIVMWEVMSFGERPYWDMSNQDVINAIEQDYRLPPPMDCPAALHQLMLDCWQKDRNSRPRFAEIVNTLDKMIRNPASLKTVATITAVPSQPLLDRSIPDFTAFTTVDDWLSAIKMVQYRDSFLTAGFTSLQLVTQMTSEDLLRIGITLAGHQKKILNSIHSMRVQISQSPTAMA
The following applies: at 1 µM.

The target of assay [18] is T6, Serine/threonine-protein kinase 17A (Homo sapiens) (UniProt Q9UEE5).
T6 sequence (whole entry): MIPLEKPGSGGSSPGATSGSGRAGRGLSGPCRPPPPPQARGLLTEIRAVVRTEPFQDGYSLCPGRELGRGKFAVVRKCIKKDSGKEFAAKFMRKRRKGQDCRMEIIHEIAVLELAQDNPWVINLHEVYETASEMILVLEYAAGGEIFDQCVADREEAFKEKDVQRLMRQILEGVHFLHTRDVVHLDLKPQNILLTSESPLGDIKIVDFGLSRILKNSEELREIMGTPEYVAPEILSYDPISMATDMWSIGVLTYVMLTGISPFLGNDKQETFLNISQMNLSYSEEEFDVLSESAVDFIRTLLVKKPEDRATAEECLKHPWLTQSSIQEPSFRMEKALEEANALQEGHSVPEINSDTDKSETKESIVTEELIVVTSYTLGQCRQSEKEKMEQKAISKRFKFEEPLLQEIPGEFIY
The following applies: at 10 µM.

As usually defined, the residual activity is the signal under treatment as a percentage of the control signal.

Sequence of Ephrin type-A receptor 5 (Homo sapiens) (P54756 whole entry): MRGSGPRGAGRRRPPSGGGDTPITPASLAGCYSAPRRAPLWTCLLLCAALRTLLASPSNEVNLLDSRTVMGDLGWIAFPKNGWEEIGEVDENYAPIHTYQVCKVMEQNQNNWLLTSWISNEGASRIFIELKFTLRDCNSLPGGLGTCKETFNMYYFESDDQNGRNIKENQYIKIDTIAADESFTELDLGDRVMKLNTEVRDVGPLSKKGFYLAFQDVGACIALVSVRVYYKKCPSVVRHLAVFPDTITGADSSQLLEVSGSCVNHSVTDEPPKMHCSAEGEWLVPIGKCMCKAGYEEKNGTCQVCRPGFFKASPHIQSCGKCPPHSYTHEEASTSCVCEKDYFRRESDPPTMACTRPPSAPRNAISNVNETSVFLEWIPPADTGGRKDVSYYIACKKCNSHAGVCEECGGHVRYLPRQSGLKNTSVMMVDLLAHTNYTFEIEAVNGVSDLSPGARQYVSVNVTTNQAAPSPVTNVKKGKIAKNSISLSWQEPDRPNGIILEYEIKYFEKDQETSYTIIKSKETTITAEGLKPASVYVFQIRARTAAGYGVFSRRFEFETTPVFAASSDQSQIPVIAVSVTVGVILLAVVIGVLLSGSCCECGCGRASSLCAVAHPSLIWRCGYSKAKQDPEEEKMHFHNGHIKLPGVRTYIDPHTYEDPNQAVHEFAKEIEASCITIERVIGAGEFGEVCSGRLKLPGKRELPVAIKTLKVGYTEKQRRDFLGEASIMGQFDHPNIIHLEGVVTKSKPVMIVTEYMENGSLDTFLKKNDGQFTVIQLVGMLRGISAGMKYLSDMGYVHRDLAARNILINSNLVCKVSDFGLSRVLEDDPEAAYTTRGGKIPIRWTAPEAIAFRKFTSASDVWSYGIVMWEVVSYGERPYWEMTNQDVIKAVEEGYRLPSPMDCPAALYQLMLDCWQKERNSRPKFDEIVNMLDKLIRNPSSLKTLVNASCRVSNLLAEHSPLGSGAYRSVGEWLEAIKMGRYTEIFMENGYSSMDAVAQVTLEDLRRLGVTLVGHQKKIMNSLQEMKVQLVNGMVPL
Sequence of Ephrin type-A receptor 7 (Homo sapiens) (Q15375 28-998 limits assumed): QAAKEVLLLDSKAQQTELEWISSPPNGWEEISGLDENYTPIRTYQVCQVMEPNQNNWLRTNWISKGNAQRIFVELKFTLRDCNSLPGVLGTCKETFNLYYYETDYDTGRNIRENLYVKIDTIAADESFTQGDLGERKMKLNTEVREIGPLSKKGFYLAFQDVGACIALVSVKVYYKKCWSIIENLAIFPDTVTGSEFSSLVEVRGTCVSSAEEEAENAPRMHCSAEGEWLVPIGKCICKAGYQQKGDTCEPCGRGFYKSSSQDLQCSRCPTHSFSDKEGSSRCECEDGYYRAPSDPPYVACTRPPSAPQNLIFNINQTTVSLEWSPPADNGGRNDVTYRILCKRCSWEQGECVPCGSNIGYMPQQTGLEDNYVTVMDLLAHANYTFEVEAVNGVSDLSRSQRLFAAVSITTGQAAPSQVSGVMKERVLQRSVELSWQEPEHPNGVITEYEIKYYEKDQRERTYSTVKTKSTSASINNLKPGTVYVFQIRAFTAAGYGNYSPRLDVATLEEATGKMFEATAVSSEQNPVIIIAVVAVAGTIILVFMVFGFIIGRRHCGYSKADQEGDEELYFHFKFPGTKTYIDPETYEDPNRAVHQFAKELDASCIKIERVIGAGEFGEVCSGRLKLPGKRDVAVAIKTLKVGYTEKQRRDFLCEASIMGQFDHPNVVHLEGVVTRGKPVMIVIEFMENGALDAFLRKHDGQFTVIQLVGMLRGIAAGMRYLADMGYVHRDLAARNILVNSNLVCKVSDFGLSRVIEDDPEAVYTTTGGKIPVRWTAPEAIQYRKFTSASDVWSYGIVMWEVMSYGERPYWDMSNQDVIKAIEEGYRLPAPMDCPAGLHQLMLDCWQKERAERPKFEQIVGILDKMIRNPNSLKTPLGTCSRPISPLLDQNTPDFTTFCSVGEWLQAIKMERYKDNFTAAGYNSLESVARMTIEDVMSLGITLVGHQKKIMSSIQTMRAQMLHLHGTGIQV
Sequence of Ephrin type-A receptor 4 (Homo sapiens) (P54764 whole entry): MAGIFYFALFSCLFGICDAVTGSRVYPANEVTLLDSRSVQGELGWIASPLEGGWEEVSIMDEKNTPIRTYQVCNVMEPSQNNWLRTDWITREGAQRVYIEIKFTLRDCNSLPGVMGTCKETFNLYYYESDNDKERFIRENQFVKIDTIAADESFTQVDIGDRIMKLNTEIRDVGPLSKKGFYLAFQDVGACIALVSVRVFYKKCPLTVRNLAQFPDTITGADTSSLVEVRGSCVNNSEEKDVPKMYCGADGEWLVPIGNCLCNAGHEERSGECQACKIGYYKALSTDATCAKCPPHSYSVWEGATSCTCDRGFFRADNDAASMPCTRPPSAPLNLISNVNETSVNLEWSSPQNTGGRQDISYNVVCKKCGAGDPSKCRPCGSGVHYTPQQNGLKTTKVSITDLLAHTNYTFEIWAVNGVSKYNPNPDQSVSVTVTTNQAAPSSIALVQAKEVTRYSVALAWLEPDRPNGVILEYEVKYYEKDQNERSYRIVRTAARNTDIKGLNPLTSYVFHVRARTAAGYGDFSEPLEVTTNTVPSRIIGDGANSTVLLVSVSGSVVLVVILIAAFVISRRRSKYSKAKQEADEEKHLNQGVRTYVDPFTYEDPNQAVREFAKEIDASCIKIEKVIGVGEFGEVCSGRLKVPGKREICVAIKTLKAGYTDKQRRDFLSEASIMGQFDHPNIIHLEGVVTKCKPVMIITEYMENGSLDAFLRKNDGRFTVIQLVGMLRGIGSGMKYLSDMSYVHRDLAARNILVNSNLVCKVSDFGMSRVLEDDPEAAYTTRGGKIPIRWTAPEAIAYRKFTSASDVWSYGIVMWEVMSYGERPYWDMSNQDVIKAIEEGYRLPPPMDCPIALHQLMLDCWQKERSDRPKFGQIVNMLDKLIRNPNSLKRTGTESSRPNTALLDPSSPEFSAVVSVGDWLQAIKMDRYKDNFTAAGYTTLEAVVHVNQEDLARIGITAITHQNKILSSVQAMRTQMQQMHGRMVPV
Sequence of Ephrin type-A receptor 2 (Homo sapiens) (P29317 whole entry): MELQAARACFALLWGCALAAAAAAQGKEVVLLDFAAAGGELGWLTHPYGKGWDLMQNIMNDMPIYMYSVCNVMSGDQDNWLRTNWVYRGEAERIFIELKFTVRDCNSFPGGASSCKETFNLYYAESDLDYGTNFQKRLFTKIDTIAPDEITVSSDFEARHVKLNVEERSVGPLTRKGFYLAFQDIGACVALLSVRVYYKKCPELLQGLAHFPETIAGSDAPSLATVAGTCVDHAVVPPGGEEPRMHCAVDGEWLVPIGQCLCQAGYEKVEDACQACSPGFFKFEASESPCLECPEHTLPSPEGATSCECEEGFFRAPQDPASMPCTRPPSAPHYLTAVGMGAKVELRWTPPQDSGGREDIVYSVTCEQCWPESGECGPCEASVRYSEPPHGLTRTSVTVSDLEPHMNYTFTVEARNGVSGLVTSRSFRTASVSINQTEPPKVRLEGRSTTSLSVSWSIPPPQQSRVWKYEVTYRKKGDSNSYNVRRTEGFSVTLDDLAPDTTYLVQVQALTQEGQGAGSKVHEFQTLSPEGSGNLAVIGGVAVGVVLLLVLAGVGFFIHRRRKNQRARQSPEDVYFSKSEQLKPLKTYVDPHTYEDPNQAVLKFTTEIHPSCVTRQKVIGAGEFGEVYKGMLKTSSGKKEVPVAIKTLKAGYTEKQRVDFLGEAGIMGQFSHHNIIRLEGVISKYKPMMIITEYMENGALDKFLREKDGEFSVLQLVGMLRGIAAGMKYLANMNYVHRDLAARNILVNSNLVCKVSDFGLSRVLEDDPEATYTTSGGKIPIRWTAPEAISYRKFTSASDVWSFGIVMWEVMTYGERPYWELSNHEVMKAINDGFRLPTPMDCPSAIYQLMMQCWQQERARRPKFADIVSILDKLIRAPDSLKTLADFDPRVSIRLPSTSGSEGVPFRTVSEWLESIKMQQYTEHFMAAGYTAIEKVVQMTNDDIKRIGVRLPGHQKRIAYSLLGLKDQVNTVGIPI

In the case of `Oc1ccc(-c2nc(-c3ccc(F)cc3)c(-c3ccncc3)[nH]2)cc1`, the residual activity in assay [1] worked out at 99%; in assay [2], 76%; in assay [3] it was 87%; in assay [4], 16%; in assay [5], 93%; in [6] it was 57%. For the same molecule, the residual activity in assay [7] stood at 105%; in assay [8] it was 81%; in assay [9], 117%; in assay [10] it was 87%; in [11] it was 103%; in assay [12] it was 56%. Further, the residual activity in assay [13] came to 103%; in assay [14] it was 58%; in assay [15] it was 93%; in assay [16], 45%; in assay [17] it was 115%.

On to `COc1cc2ncnc(Nc3ccc(NC(=O)c4ccccc4)cc3)c2cc1OC`, for which the residual activity in assay [18] was found to be 78%; in assay [1], 98%; in [2] it was 98%; in [3], 107%; in assay [4], 106%; in assay [8] it was 102%. Moreover, the residual activity in assay [9] worked out at 109%; in assay [10], 102%; in assay [11], 104%; in [12], 97%; in assay [13], 92%; in [14], 66%. Also, the residual activity in [15] is 103%; in [16] it was 103%; in assay [17], 97%.

For the origin of these results see ChEMBL document CHEMBL2218924, “A broad activity screen in support of a chemogenomic map for kinase signalling research and drug discovery” (Biochem J, 2013).
